Source: PubChem BioAssay
Tau fluor counter: counter-screen for tau fibril formation inhibitors; Potency, µM (highest dose often 57.7 µM); actives 0.93% (n = 280,000); AID 1463; tau K18 P301L Alexa594 fluorescence, heparin fibrillization; further: nearly all actives have a fitted effect of over 55% in size
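Human K18 P301L tau (15 uM unlabeled plus 0.24 uM Alexa 594-labeled, final) in 100 mM sodium acetate pH 7 was mixed with compound and 20 uM heparin and incubated 6 hr at 37 C.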
HTT ATP protect: Huntington cell model cytoprotection by ATP luminescence. actives 0.14% (n = 230,000). Potency, µM (top dose mostly 56.4 µM), usual class: activators. PC12 HTT-Q103 induced, cytoprotection, ATP luminescence, 40 h; further: nearly all actives have a fitted effect of over 45% in size
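Compounds added alongside 100 nM tebufenozide, which induces toxic Q103 huntingtin exon 1-GFP in stable PC12 cells; surviving cells quantified by luminescent ATP measurement. Medium: phenol red-free DMEM, 5% equine and 5% calf serum.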
HttQ103 aggreg: inhibitors of mutant huntingtin aggregate formation in PC12 cells. actives 1.1% (n = 220,000). Potency, µM (titrated, usually from 46.1 µM), actives largely listed as inhibitors. AID 1688. PC12 HttQ103-GFP aggregates, Acumen cytometry, 40 h; further: nearly all actives have a fitted effect of over 60% in size
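PC12/HTTQ103-GFP, ecdysone-inducible; teb 100 nM; cpd qHTS titration; GFP aggregates read on laser cytometer, Ex 488/Em 500-530 nm.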
Tau FP inhib: blocks human tau fibril formation measured by polarization; K18 P301L tau heparin fibrillization, Alexa594 FP, 6 h; actives 0.39% (n = 280,000); AID 1468; P10636; Potency, µM (doses to about 57.7 µM), usual class: inhibitors; further: nearly all actives have a fitted effect of over 55% in size
Target sequence (P10636 561-689 P618L limits assumed): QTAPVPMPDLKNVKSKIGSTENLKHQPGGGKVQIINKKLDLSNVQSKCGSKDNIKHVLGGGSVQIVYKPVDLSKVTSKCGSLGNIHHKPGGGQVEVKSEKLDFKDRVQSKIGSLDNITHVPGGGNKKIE
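Read-out: fluorescence polarization of Alexa 594-labeled tau (0.24 uM), 555 nm excitation, 632 nm emission. Mixtures held 15 uM unlabeled K18 P301L, compound and 20 uM heparin, pH 7 acetate buffer, incubated 6 hr at 37 C.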
Tau ThT inhib: tau fibrillization inhibition (ThT binding) | P10636 | recombinant tau K18 P301L (four-repeat tau fragment), heparin-induced fibrillization, ThT fluorescence | Potency, µM (highest dose often 57.4 µM), actives largely listed as inhibitors | actives 2.1% (n = 270,000) | AID 1460; further: nearly all actives have a fitted effect of over 55% in size
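Tau K18 P301L fragment (15 uM unlabeled plus 0.24 uM Alexa 594-labeled) in 100 mM sodium acetate pH 7 with compound, fibrillization induced by 20 uM heparin for 6 hr at 37 C. Thioflavin T (30 uM) added, fluorescence read after 1 hr (ex 450, em 510 nm).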
Of the large screens only hits and unclear results are named; the others gave an inactive call; [ ] = remark or other dose. In the library only some 3.7% were active in any assay of this set; here they are far more common. The call rests on the fitted dose curve; in most records, active means well fitted curve in the direction sought with a large enough effect; inconclusive means small, poorly fitted or top-dose-only effect, or another doubt; inactive means no such curve, though single readings can be large; an effect the other way counts as inactive or inconclusive.

CC(/C=N/n1c(-c2cccnc2)n[nH]c1=S)=C\c1ccccc1	HttQ103 aggreg inconclusive, Tau ThT inhib inconclusive
COCCCNC(=O)c1cccn2c(=O)c3cc4ccccc4cc3nc12	HTT ATP protect inconclusive, HttQ103 aggreg inconclusive, Tau ThT inhib 14.1µM
C/C(=N\NC(=O)c1ccncc1)c1ccc2ccccc2c1O	none (no result: Tau fluor counter, HttQ103 aggreg, Tau FP inhib, Tau ThT inhib)
CN(C)CCCO[C@H]1[C@H]([C@H](O)CO)O[C@H]2OC(C)(C)O[C@@H]21	none (no result: Tau fluor counter, HttQ103 aggreg, Tau FP inhib, Tau ThT inhib)
CN1CCc2c(sc(/N=C/c3cc(Cl)ccc3O)c2C#N)C1	Tau ThT inhib inconclusive
Cc1cc(/C=C2\SC(=S)N(C)C2=O)c(C)n1-c1ccc(O)cc1	Tau fluor counter 8.9µM[quencher], Tau FP inhib inconclusive, Tau ThT inhib 6.3µM
Cc1[nH]c2ccccc2c1CCN(Cc1cccs1)C(=S)Nc1ccccc1	Tau fluor counter 11µM[quencher]
CCCCCn1c(C)c2c(OCC)cccc(=O)c2c1C	none (no result: Tau ThT inhib)
O=c1[nH]c2ccccc2c(O)c1-[n+]1ccccc1	none
CCN(CC)c1ccc(/C=N/O)cc1	none
Cc1ccc(CNC(=O)Cn2c3ncccc3c(=O)n2-c2ccc(C)cc2)cc1	none (no result: HTT ATP protect, HttQ103 aggreg)
O=C(Nc1ccccc1)c1ccc2nc(-c3ccco3)c(-c3ccco3)nc2c1	Tau fluor counter inconclusive, HttQ103 aggreg inconclusive, Tau FP inhib inconclusive, Tau ThT inhib inconclusive
COc1ccc(Oc2cn[nH]c2-c2ccc(O)cc2O)cc1	Tau fluor counter inconclusive, HttQ103 aggreg inconclusive, Tau FP inhib inconclusive
COc1cccc(/C=C2\C(=O)C(=O)c3ccccc32)c1	Tau ThT inhib 12.6µM
O=C(Nc1ccc(N=Nc2ccccc2)cc1)c1cccc(Cl)c1	HttQ103 aggreg inconclusive, Tau ThT inhib 3.2µM
O=C(O)CC[C@@H](NC(=O)c1ccccc1C(=O)O)C(=O)O	none (no result: Tau fluor counter, HttQ103 aggreg, Tau FP inhib, Tau ThT inhib)
Cc1ccccc1C(=O)N1CCN(c2ccc([N+](=O)[O-])c(NCc3cccnc3)c2)CC1	Tau ThT inhib inconclusive
Cc1ccccc1-n1nc(CO)c(C(=O)NCc2cccnc2)n1	none (no result: HTT ATP protect, HttQ103 aggreg)
C[N+]1(CCC(=O)c2ccco2)CC2CCC(CC2)C1 (stereo unspecified)	none (no result: Tau fluor counter, HttQ103 aggreg, Tau FP inhib, Tau ThT inhib)
CN(C)c1nc(=NCc2ccco2)ss1	HttQ103 aggreg 0.891µM, Tau FP inhib 14.1µM, Tau ThT inhib 8.91µM
CC1CCN(S(=O)(=O)c2ccc(NC(=O)Cn3nnc(-c4ccccc4F)n3)cc2)CC1	Tau fluor counter inconclusive, Tau FP inhib 7.9µM
NC(=O)c1cc2c3ccccc3ccn2c1-c1ccccc1	Tau fluor counter 14µM[quencher], Tau FP inhib inconclusive, Tau ThT inhib 14µM
CCN(CC)c1ccc2cc(-c3nc(-c4ccc(OC)cc4)cs3)c(=O)oc2c1	Tau fluor counter inconclusive, HttQ103 aggreg 2.8µM, Tau ThT inhib inconclusive
O=C(O)CCCCCn1c(O)c(C=C2N=c3ccccc3=N2)sc1=S	Tau fluor counter inconclusive, HttQ103 aggreg inconclusive, Tau ThT inhib 13µM
CC(C)n1c(-c2ccc(C(C)(C)C)cc2)n[nH]c1=S	HttQ103 aggreg 8.9µM
CC(C)(C)[C@@]1(O)CCN2C[C@@H]3c4ccccc4CCc4cccc(c43)[C@@H]2C1	none (no result: Tau fluor counter, HttQ103 aggreg, Tau FP inhib, Tau ThT inhib)
O=C(/C=C/c1ccc(Cl)c(Cl)c1)NCc1ccco1	none
CC(=O)Nc1ccc(Nc2cc(C)nc3c(-c4ccccc4)cnn23)cc1	Tau fluor counter 15.8µM[quencher], Tau ThT inhib inconclusive
CCN1C/C(=C/c2ccc(OC)c(O)c2)C(=O)/C(=C/c2ccc(OC)c(O)c2)C1	HttQ103 aggreg inconclusive, Tau FP inhib inconclusive, Tau ThT inhib 14.1µM
COC(=O)c1c(C)c2c(C)cc3ccccn3c-2c1C(=O)OC	Tau fluor counter inconclusive, Tau ThT inhib 13µM
CCCn1c(C)cc(-c2csc(N)n2)c1C	Tau fluor counter inconclusive, HTT ATP protect inconclusive, Tau FP inhib inconclusive, Tau ThT inhib 16µM
CCOC(=O)OCC1OC(c2cc(C)cc(C)c2)C=CC1OC(=O)OCC (stereo unspecified)	none (no result: HttQ103 aggreg)
Nc1cc(N2CCCC2)c(Cl)cc1[N+](=O)[O-]	Tau ThT inhib 16µM
CCOC(=O)c1c(N)sc(C(O)(C(F)(F)F)C(F)(F)F)c1-c1ccc(Cl)cc1	Tau fluor counter 25µM[quencher], Tau ThT inhib inconclusive
Cc1ccc(Cl)cc1N1CCN(C(=O)CSc2nnc3n2C(C)(C)Cc2ccccc2-3)CC1	HTT ATP protect inconclusive, HttQ103 aggreg 7.9µM, Tau ThT inhib inconclusive
CCCNc1nc2c(c(=O)n(C)c(=O)n2C)n1Cc1cccc(C)c1	HttQ103 aggreg 14.1µM
Oc1c(Cl)cc(CN(Cc2cc(Cl)c(O)c(Cl)c2)C2CCCCC2)cc1Cl	none (no result: Tau fluor counter, HttQ103 aggreg, Tau FP inhib, Tau ThT inhib)
CCOc1ccccc1NC(=O)Cn1c(=O)n(Cc2ccc(OC)cc2)c(=O)c2oc3ccccc3c21	none (no result: HTT ATP protect, HttQ103 aggreg)
CCc1ccc(/C=C/C(=O)c2cc(Br)ccc(=O)c2O)cc1	Tau fluor counter inconclusive, Tau FP inhib inconclusive, Tau ThT inhib 16µM
COc1ccc(OC)c(CNC(=O)Cn2nc(C)c3nn(-c4ccc(Cl)cc4)c(C)c3c2=O)c1	Tau ThT inhib inconclusive (no result: HTT ATP protect, HttQ103 aggreg)
Nc1nc(N)c(C=Nc2ccc(Br)cc2)c(Nc2ccc(Br)cc2)n1	Tau fluor counter 10µM[quencher], Tau FP inhib inconclusive, Tau ThT inhib 28µM
CN1CCc2c(sc(/N=C/c3c[nH]c4ccccc34)c2C#N)C1	Tau fluor counter inconclusive, Tau FP inhib inconclusive, Tau ThT inhib 14µM
O=C1/C(=C/c2cccs2)SC(=S)N1c1cccc(O)c1	Tau fluor counter 20µM[quencher], Tau ThT inhib 20µM
O=C(NC(Nc1nc2ccc([N+](=O)[O-])cc2s1)(C(F)(F)F)C(F)(F)F)c1ccccc1Cl	Tau fluor counter inconclusive, HttQ103 aggreg 0.316µM, Tau ThT inhib inconclusive
